# Assay results: PubChem BioAssay AID1508600 (Functional Genomics Laboratory (NCATS/FGL), 2020)
# Hit rate of the full screen: of about 53,000 sequences, about 3,700 (7%) were called active. Only a selection was taken, and actives are over-represented in it overall. A number with no mark means an inactive call.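 How the source made its calls: active means gene knockdowns whose robust z-score for IL-1 alpha signal is at least 2 or at most -2, so actives lie on both sides; inactive means the rest.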
# Experiment: Components of the Cytosolic LPS Sensing Pathway: Gene Identification via Genome-wide siRNA Screen;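 further: robust z of the log signal after scaling to non-targeting control siRNA wells of the plate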
# Conditions: RAW264.7 macrophages, IL-1a HTRF, actives lie on both sides, screened at 100 nM (by protocol), cells primed 5 h with Pam3CSK4 first
# How it was run: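 Using IL-1a HTRF as read-out, the screen measured release from RAW264.7 cells after 48h siRNA knockdown (100 nM), 5 h Pam3CSK4 priming and 24 h cytosolic LipidA. Values were expressed relative to negative-control wells as robust z-scores.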
row,Sequence,z-score
1,CCUAGACAAUACUUGCCUGTT against Gpr180,0.873
2,CCUUUGACGGCCAUGAGUATT against Muc6,-1.39
3,GGUUACCUAUUGGAUGACATT against Muc19,-1.43
4,GGUAACUGUUACACAAAUCTT against Tmem161b,-0.291
5,GGAAGAAAAAAACUUCGUUTT against Gabrg3,0.186
6,GGUCAACGUGUAUGUAUUUTT against Lrat,-1.27
7,GGGCUAUGCCUACUACACUTT against Fn3k,0.976
8,GGAGAUUAUUAACUUCACCTT against Hcn3,-0.895
9,GCAACACAAGUCAUGAAGUTT against Gabpb2,0.628
10,GGUCCGAGAGACAUUGGCATT against Lmx1b,-0.118
11,GUUUGGCCGAGUUCAUUUCTT against Pigu,0.759
12,GGCUGUUUGCCAAAAAAAATT against Ppp1r16a,-0.36
13,GGAGUUUGCCAGUGAAUUUTT against Ptpn22,-0.603
14,GGAAUAGUGAAGGUACUUUTT against Cer1,2.4 (active)
15,GGUGACUGAAAUCAAACACTT against Il9r,-1.71
16,CCAGAAACACUAGUAAAGGTT against Dppa3,-0.0972
17,GGAACUUGAAAUCGUAAUUTT against Magohb,-0.121
18,CGCGUAGAUAAGAAGUAUUTT against Anks1,0.181
19,GCCAUUGCUUUAUAAGGUUTT against Olfr901,-1.24
20,CCACAUGUUUGUCUCAAAATT against Gskip,1.28
21,GGUAAUUUAAUGACACAUGTT against A130079P16Rik,2.35 (active)
22,GCUUAGGAAUGGCGACAACTT against Vmn1r188,-0.413

row,Sequence,z-score
1,CCUAAGCUUAUCUCAUAUUTT against 4930449I24Rik,-0.572
2,GGUUGGAUUCCUGAUAUUATT against Moxd2,-0.22
3,GGCUAACUCCUUAAAACCUTT against Aldh18a1,-0.372
4,GGAAAUGGUAAUUUUCAGUTT against Slc25a36,-0.242
5,GCUGUUAACUAUCUGGAUATT against Prokr1,0.59
6,GGUGAUGGAAUACCAAAGGTT against Dnajc28,-0.736
7,CCUUUUUUAUAUCCACUCATT against Bahcc1,1.22
8,GGCUGCACACAAUAUGAACTT against Mrm2,0.134
9,GCACAGUGUAACUUAGGGCTT against Cenpb,-0.525
10,GCAGAUUGUGCAGCUAGCATT against Pax4,0.452
11,GGACCUUUUGUCUAUAAUGTT against Arl4c,0.759
12,CCUCUGUCUGCUAAUAAGATT against R3hdm4,1.01
13,GCUGAACCUAUGAGGGAGATT against Gpank1,0.809
14,GGGAGUUGAGAAGACAUAATT against Lim2,0.223
15,GCACCCUAAUGUGAUCGCATT against Cdk19,-1.34
16,GGAUGCAGAUGUACAACUCTT against Slc25a28,2.17 (active)
17,CCUGAUUGUCACUCCUUUUTT against Pde4b,0.753
18,GGCAUUUUUCUUAGUGAUCTT against Olfr1277,-2.04 (active)
19,GGUGCUGCUAGUGAACAAGTT against E2f4,5.64 (active)
20,CGCACAAAGGAUUUUUGUATT against Epha7,-0.064
21,GGAUCUUUUAGCUAACCUATT against Tesk2,1.84
22,GCUCUUCCGAUUAAUGCAGTT against Gabra6,2.87 (active)

row,Sequence,z-score
1,GGCUGGUGUAAAAGACACGTT against Nat14,0.142
2,GGUGAAAAUCAAGCUGAAUTT against Smarca2,1.36
3,GGAUUCUGAGAAAUCAAGATT against Serpinb12,-0.376
4,GGACAGAAUUGAAAUGCCUTT against Ropn1l,-2.08 (active)
5,GGUUCCUUAAACAUUCAGATT against Tspan31,2.28 (active)
6,GGUCUUUUCUACAUGUGGATT against Olfr389,0.268
7,GGUGGUCUUCAAGUCUGACTT against Cdcp2,1.95
8,GGGCUAAAUUAAGCUUCUATT against Sowahd,-0.707
9,GGACUUAUUUCUUUAAGGATT against Mmp17,-0.567
10,CCCAGCUUUUCAACUUGCUTT against Tmc4,-1.19
11,GGAAAGUUAAUGCACAUUUTT against Hmg20a,-1.68
12,GCUUAGAUCACCUAAUGACTT against Parp3,1.18
13,GGCAACAUUGAACAUGCCUTT against Stambp,-1.76
14,GGAAAGAGCUUUUUAUUGUTT against Zfp235,0.145
15,GGUCAAUGCUGUUUUUGUUTT against Mxi1,2.41 (active)
16,CUACGUGCUAGCUCAAGGATT against Mmp28,-1.1
17,GCACAUGCCAUACAACCAUTT against Fads1,0.655
18,GGAUUUUGCUGUUUUGGAATT against Dsc1,0.41
19,CGCAGGUGAGAGCAAUGUUTT against Lrrn4cl,-1.35
20,GGGACAGUAGAAGAUGUAGTT against Got2,-0.706
21,GGAUAUAACUGCUAUGGUUTT against Rhebl1,-0.241
22,GGAGUCUUGGAAAAAAGGCTT against Rep15,-1.65

row,Sequence,z-score
1,GGAUUUAUUUGCCAACACUTT against Actbl2,-2.28 (active)
2,GGACACCAAAGUGAAUACATT against Cdhr5,0.122
3,GGCUCAAGGCUGAGUUUCATT against En2,0.704
4,CCCGUGCUUCAAAUAGAGATT against Cavin3,0.789
5,GCCAAAUGAGUCAGAUACUTT against Ak3,-0.402
6,GGAUUUCAUUAUCCUGUUUTT against Zfp608,-1.19
7,GGUGGAGAUUAUUCAUGUUTT against Dpp8,2.31 (active)
8,GCUAAAUUCAGCUGAGGCUTT against Kdm4d,-0.217
9,CCACAGAAUAAGACAAUAUTT against Fbxo34,-3.03 (active)
10,GAAGUUCAAUGGAGAAGACTT against Arl2,-0.825
11,CCUGGUUUACAUGUACGGGTT against Tap2,0.494
12,GGCAGACUGCUGACAUAUGTT against Cd37,-2.44 (active)
13,CUACGAGCCACUUCUGAGATT against Krt87,-0.431
14,GGCUAUGUAGAUGGUUUUGTT against B830017H08Rik,2.65 (active)
15,GGUGAUCAAUCCUCUAAUATT against Eid2,2.61 (active)
16,CGGGCUGAAUGUGUUUGUGTT against Slc10a4,2.62 (active)
17,CAAUGACAGCAGAUGACGUTT against Crabp2,0.0834
18,CCCAGACGAGAACUGUAUCTT against Sqor,-0.0381
19,GGUGAUGUCCUAUUUCAAATT against Erp27,0.302
20,GCAUGUAGACUACAACGUGTT against Myoz1,-1.27
21,GGCUUUUUUGCCAUUGCUATT against Wnt9b,0.19
22,CCAGCAAUGUACCAGUUCATT against Micos13,-2.02 (active)

row,Sequence,z-score
1,GUAUGCUAGCAUGAUCAACTT against Ndufa3,1.05
2,CCUUCGUGUUCACUUUAAGTT against Rpl17,-1.5
3,GCCAAGUGGUGACAUCAACTT against Ralgds,2.7 (active)
4,GCUAUAUAAAGGCUGAGUATT against Emilin3,-0.128
5,CCGGUUACCAAUUGAUAAATT against Smc3,-1.15
6,CGAUCACCAUGAUGAAUUCTT against Bex3,-0.128
7,GGAGGAGAAUGCCACAACUTT against Cd320,-0.227
8,GGGACACCUUCCGUAACUATT against Gcdh,-0.832
9,GGAACUCUUUUCCUAAAAUTT against Slco1a5,-0.838
10,GGGUUUGACCUGAUUUCUCTT against Col9a1,0.305
11,GCAUCUACUCCCUAUAGACTT against Nin,0.322
12,GAAAAAAUGCCAGCUGUGGTT against Sec61b,0.379
13,CGGUAGAGUGCUUACGCAATT against Camk2g,0.869
14,GGAAGGAAUUGGUUACCUATT against Cep72,-0.2
15,GCCGGGACCAUGAUUAUAGTT against Rbm10,2.7 (active)
16,GGAUCCUCACCAAGAUUACTT against Mrps22,0.391
17,GCUCAGCAAUACUUCCUACTT against Itgal,-0.188
18,GGUCAAAUCACUGAGUUUUTT against 9530080O11Rik,1.74
19,GGCCACCUAUGAUGGAAAUTT against Kdelr2,-0.379
